Results as given in the supplement of paper PMC8975748.
Counter-ions that a name gives are not always drawn.

Test system: Saccharomyces cerevisiae BY4741 SeMeCo community
Experiment: z-score of subpopulation abundance vs DMSO median, subpopulation auxotrophic for HLU; higher = larger share of this subpopulation than in DMSO controls
Details: 10 µM; 24 h; SM minimal medium; subpopulation (auxotrophy): HLU
Experimental: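 Fluorescent four-plasmid SeMeCo (self-establishing metabolically cooperating S. cerevisiae BY4741 community; plasmids pH-mRuby2, pL-mWasabi, pU-eCFP, pM-TagRFP657) was grown 24 h in minimal SM medium with each Selleck FDA-approved drug at 10 µM in 384-well plates. Cells were fixed and imaged by high-content confocal microscopy. For each auxotrophic subpopulation (and the prototroph), a z-score gives the deviation from the DMSO vehicle-control population median.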

Structure (SMILES)	z-score of subpopulation abundance
C[C@H](Nc1ncnc2nc[nH]c12)c1cc2cccc(Cl)c2c(=O)n1-c1ccccc1 [Duvelisib (IPI-145, INK1197)]	0.95
CCOc1cc(N)c([N+](=O)[O-])cc1C(=O)NC1CCN(CC2CC=CCC2)CC1 (stereo not given) [Cinitapride Hydrogen Tartrate]	0.47
CN(Cc1cnc2nc(N)nc(N)c2n1)c1ccc(C(=O)N[C@@H](CCC(=O)O)C(=O)O)cc1 [Methotrexate]	4.61
NC(=O)N/N=C/c1ccc([N+](=O)[O-])o1 [Nitrofural]	-1.14
Cc1cc(/C=C/c2ccc3cc(N(C)C)ccc3[n+]2C)c(C)n1-c1ccccc1 [pyrvinium]	-0.46
Cc1cc(NS(=O)(=O)c2ccc(N)cc2)no1 [Sulfamethoxazole sodium]	-1.18
CCOC(=O)c1ccc(N)cc1 [Benzocaine]	-0.97
Clc1ccc(CCC(Cn2ccnc2)Sc2c(Cl)cccc2Cl)cc1 (stereo not given) [Butoconazole nitrate]	12.5
CNCC[C@@H](Oc1ccccc1C)c1ccccc1 [Atomoxetine HCl]	0.11
C[C@@H](NCCCc1cccc(C(F)(F)F)c1)c1cccc2ccccc12 [Cinacalcet HCl]	-0.17
COCCOC(=O)C1=C(C)NC(C)=C(C(=O)OC/C=C/c2ccccc2)C1c1cccc([N+](=O)[O-])c1 (stereo not given) [Cilnidipine]	1.34
CCC1=C(C)CN(C(=O)NCCc2ccc(S(=O)(=O)NC(=O)N[C@H]3CC[C@H](C)CC3)cc2)C1=O [Glimepiride]	0.26
CN(C)CC(c1ccc(O)cc1)C1(O)CCCCC1 (stereo not given) [Desvenlafaxine]	-1.12
CCCCNC(=O)NS(=O)(=O)c1ccc(C)cc1 [Tolbutamide]	-0.37
Clc1ccc(COC(Cn2ccnc2)c2ccc(Cl)cc2Cl)c(Cl)c1 (stereo not given) [Miconazole]	11.1
COc1ccc(C(C)=O)c(O)c1 [Paeonol]	-0.12
C#CCN[C@@H]1CCc2ccccc21 [Rasagiline]	-0.13
CCOc1ccc2nc3cc(N)ccc3c(N)c2c1 [Ethacridine lactate monohydrate]	-4.38
O=C(O)c1cc(/N=N/c2ccc(O)c(C(=O)O)c2)ccc1O [Olsalazine Sodium]	-1.31
O=C(Cn1cnnn1)N[C@@H]1C(=O)N2C(C(=O)O)=C(CSc3nncs3)CS[C@H]12 [Ceftezole sodium]	0.11

Structure (SMILES)	z-score of subpopulation abundance
CCOC(=O)CCC(=O)O[C@H]1[C@H](O[C@@H]2[C@@H](C)[C@H](O[C@H]3C[C@@](C)(OC)[C@@H](O)[C@H](C)O3)[C@@H](C)C(=O)O[C@H](CC)[C@@](C)(O)[C@H](O)[C@@H](C)C(=O)[C@H](C)C[C@@]2(C)O)O[C@H](C)C[C@@H]1N(C)C [Erythromycin Ethylsuccinate]	1.44
CC[C@H]1OC(=O)[C@H](C)[C@@H](O[C@H]2C[C@@](C)(OC)[C@@H](O)[C@H](C)O2)[C@H](C)[C@@H](O[C@@H]2O[C@H](C)C[C@H](N(C)C)[C@H]2O)[C@](C)(O)C[C@@H](C)/C(=N\OCOCCOC)[C@H](C)[C@@H](O)[C@]1(C)O [Roxithromycin]	0
C[C@H]1NCc2cc(-c3ccc4c(=O)c(C(=O)O)cn(C5CC5)c4c3OC(F)F)ccc21 [Garenoxacin]	0.74
CCC(=O)O[C@@H]1CC(=O)O[C@H](C)C/C=C/C=C/[C@H](O)[C@H](C)C[C@H](CC=O)[C@H](O[C@@H]2O[C@H](C)[C@@H](O[C@H]3C[C@@](C)(O)[C@@H](OC(=O)CC)[C@H](C)O3)[C@H](N(C)C)[C@H]2O)[C@H]1OC [Midecamycin]	-0.1
CCCOc1ccc2c(c1)CC[C@@H]1[C@@H]2CC[C@]2(C)[C@@H](OC)CC[C@@H]12 [Promestriene]	0.6
CCN(CC)C(=O)C1(c2ccccc2)CC1CN (stereo not given) [Milnacipran HCl]	-0.08
Cc1c(OCC(F)(F)F)ccnc1C[S@@+]([O-])c1nc2ccccc2[nH]1 [Dexlansoprazole]	0.19
Cc1ccc(Sc2ccccc2N2CCNCC2)c(C)c1 [Vortioxetine]	0.51
O=C(CCCN1CCC(O)(c2ccc(Cl)cc2)CC1)c1ccc(F)cc1 [Haloperidol]	0.13
CCCCOc1cc(C(=O)NCCN(CC)CC)c2ccccc2n1 [Dibucaine HCl]	-0.62
O=C(O)CCC(=O)Nc1ccc(S(=O)(=O)Nc2nccs2)cc1 [Succinylsulfathiazole]	-0.43
Clc1ccc(CCC(Cn2ccnc2)Sc2c(Cl)cccc2Cl)cc1 (stereo not given) [Butoconazole]	9.84
CC[N+](C)(C)c1cccc(O)c1 [Edrophonium chloride]	-0.56
C[C@]1(COc2ccc(N3CCC(Oc4ccc(OC(F)(F)F)cc4)CC3)cc2)Cn2cc([N+](=O)[O-])nc2O1 [Delamanid]	0.12
O=C(O)C1=C(CSc2nnnn2CS(=O)(=O)O)CS[C@@H]2[C@H](NC(=O)[C@H](O)c3ccccc3)C(=O)N12 [Cefonicid sodium]	0.39
COc1ccc(CC2c3cc(OC)c(OC)cc3CC[N+]2(C)CCC(=O)OCCCCCOC(=O)CC[N+]2(C)CCc3cc(OC)c(OC)cc3C2Cc2ccc(OC)c(OC)c2)cc1OC (stereo not given) [Atracurium Besylate]	0.55
CCOc1ccc2ccccc2c1C(=O)N[C@@H]1C(=O)N2[C@@H]1SC(C)(C)[C@@H]2C(=O)O [Nafcillin Sodium]	-0.19
Cn1cc(C(=O)[C@@H]2CCc3[nH]cnc3C2)c2ccccc21 [Ramosetron Hydrochloride]	0.86
CCN1CCC[C@H]1CNC(=O)c1cc(S(N)(=O)=O)ccc1OC [Levosulpiride]	-1.02
c1ccc2[nH]c(-c3cscn3)nc2c1 [Thiabendazole]	-0.4
